Bioassay records as filed in PubChem BioAssay.
Sampled rows, rich in hits. Any-hit rate of the full collection: about 3.3%.
ROMK mod: modulates human ROMK potassium channel activity | P48048 | Tet-inducible ROMK, thallium flux fluorescence; actives lie on both sides | B-score at 10 µM | 2% of 130,000 active | AID 1918;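 active means signal ratio slope over the read window, or its plate-corrected B-score, at least 3 SD from the plate mean, either direction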;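 further: B-score of the F/F0 ratio slope over 7 to 12 s after thallium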
Target sequence (P48048 whole entry, looked up): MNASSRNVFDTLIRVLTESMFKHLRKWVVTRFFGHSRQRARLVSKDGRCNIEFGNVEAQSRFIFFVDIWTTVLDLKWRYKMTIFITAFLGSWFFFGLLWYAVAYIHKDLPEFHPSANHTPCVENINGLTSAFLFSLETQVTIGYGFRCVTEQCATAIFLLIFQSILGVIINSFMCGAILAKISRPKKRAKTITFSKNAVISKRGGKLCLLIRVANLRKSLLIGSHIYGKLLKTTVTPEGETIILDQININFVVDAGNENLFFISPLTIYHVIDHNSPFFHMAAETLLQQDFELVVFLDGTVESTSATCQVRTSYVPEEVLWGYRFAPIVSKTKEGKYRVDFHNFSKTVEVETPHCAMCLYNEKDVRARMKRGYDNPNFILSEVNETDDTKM
PERK inh: blocks human PERK kinase | Q9NZJ5 | CHO PERK-DD fusion, SEAP luminescence translation reporter | inhibition, % at 5.6 µM | 0.17% of 220,000 active | AID 1416;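 active means inhibition above the mean inhibition of all tested compounds plus 3 SD, set separately per screening campaign, cut at about 2.9% in these data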;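 further: PERK kinase domain activated by AP20187 dimerizer at 100 nM; 0% = DMSO with dimerizer and 100% = rapamycin at 8.4 µM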
WT yeast gro inh: growth inhibition of WT yeast, mitochondrial fusion screen; 2.1% of 190,000 active; mitochondrial fusion phenotypic screen, WT strain; inhibition, % at 10 µM; in the data active means inhibition above about 58%; tested in S. cerevisiae
Arbovirus inh: antivirals against arbovirus infection; AID 1251; 0.37% of 200,000 active; inhibition, % at 10 µM; arbovirus infection cell-based antiviral screen; in the data active means inhibition above about 30%
ROMK retest: retested hit modulating human ROMK potassium channel. normalized thallium flux (F/F0 slope) at 10 µM. shares compounds with ROMK mod. 54% of 3,000 active. AID 1917. ROMK thallium flux, fluorescence ratio; stronger effect = lower value;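 active means Flux at 10 µM at least 3 SD below or above vehicle control mean in one or both replicates; inconclusive means no clear call, values can overlap the other calls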
The depositor's hits bear a star; ? = inconclusive; . = no result given; ! = a repeat was not active.

SMILES	ROMK mod	PERK inh	WT yeast gro inh	Arbovirus inh	ROMK retest
Cc1ccc(NC(=O)/C=C/c2ccco2)nc1	4.5*	0	-4	-8	0.09
O=c1oc(/C=C/c2ccccc2)nc2sc3c(c12)CCC3	-3.7*	0	-7	66*	0.045*
CC(C)CC(C(=O)N1CCc2ccccc2C1)N1C(=O)c2ccccc2C1=O (stereo not drawn)	-3.5*	-3	1	-17	0.057*
CSc1nc2[nH]c3c(c2c2nnnn12)CCCC3	.	0	17	-15	0.072
COc1cccc(N2CCN(c3ncnc4c3[nH]c3ccccc34)CC2C)c1 (stereo not drawn)	-2.8	-1	65*	-43	0.059*
CCSc1nnc(-c2ccc(S(=O)(=O)N3CCOCC3)cc2)n1CC1CCCO1 (stereo not drawn)	.	2	7	9	.
O=C1N/C(=C/c2ccc(N3CCOCC3)o2)C(=O)N1c1ccccc1	-3.4*	1	6	-1	0.049*
O=C(COC(=O)CNC(=O)c1ccccc1F)Nc1cccnc1Cl	0.83	1	-5	-7	.
Cc1ccc2nc(N3CCCCC3)c(C=O)c(=O)n2c1	0.68	0	14	-2	.
COc1cccc(CNC(=O)CCSCc2ccccc2F)c1	-0.57	1	-4	2	.
Cc1ccc2[nH]cc(C(=O)CCl)c2c1	-4.2*	0	-49	-39	0.055*
Cn1c(CC(=O)Nc2ccccc2C(F)(F)F)c(Sc2ccccc2)c2ccccc21	.	1	-11	-5	.
Cc1ccc(S(=O)(=O)c2cc3ccccc3nc2N)cc1	0.76	0	-16	10	.
COc1cccc(C(=O)N(C)c2nnc(-c3ccncc3)s2)c1	.	0	51	-1	0.081
Oc1cc(Br)ccc1C=Nc1ccc(N2CCCCC2)cc1	.	0	.	.	0.046*
N#Cc1c(Nc2ccccc2)sc(C(=O)C2CC2)c1N	.	1	8	-2	.
COc1cccc(C(c2nnnn2Cc2ccccc2)N2CCN(C3CCCC3)CC2)c1OC (stereo not drawn)	-4.8*	-1	-3	13	0.054*
CCC1CCCCN1C(=O)CSc1nc2ccsc2c(=O)n1Cc1ccccc1 (stereo not drawn)	-3.1*	-1	22	-14	0.059*
CC1(C)CC(=O)C(C=NCC2CCN(C(=O)Cc3ccccc3)CC2)=C(O)C1	-3.8*	0	-4	4	0.084
COc1cc(-c2nc3ccccc3s2)ccc1O	-1.9	0	.	-42	.
Cc1c(C(=O)O)cccc1-c1ccc(C=O)o1	1.9	1	-17	-8	.
Cc1ccsc1/C=N/NC(=O)c1cc(-c2ccncc2)nc2ccccc12	4.8*	0	-7	-9	?
COC(=O)COc1ccc(-c2ccc(F)cc2)cc1C=O	4.7*	0	18	2	?
O=C(NC1CCCc2ccccc21)C1CCN(c2c(N3CCCC3)c(=O)c2=O)CC1 (stereo not drawn)	.	.	-7	1	.
O=C(CN1CCN(c2nc(-c3ccccc3)cs2)CC1)NNC(=O)c1ccc(Br)cc1	.	-1	-46	-3	.
SMILES	ROMK mod	PERK inh	WT yeast gro inh	Arbovirus inh	ROMK retest
O=C(/C=C/c1c(Cl)cccc1Cl)NCc1ccco1	1.7*	-1	-9	-4	0.079
CCC(=O)N1N=C(c2c(O)n(C)c(=O)n(C)c2=O)CC1c1ccccc1 (stereo not drawn)	-0.072	0	.	.	.
O=C(OCCN=C1NS(=O)(=O)c2ccccc21)c1cccs1	-0.77	1	-13	-2	.
COc1n[nH]c(C(=O)Nc2nc3ccccc3s2)c1[N+](=O)[O-]	-0.14	1	27	4	.
COc1ccc2nc(NC(=O)Cn3cnc4ccccc4c3=O)sc2c1	.	0	.	.	.
O=C(CSc1nnc(-c2ccco2)o1)c1ccccc1	.	1	.	6	0.074
O=C(O)CCNC(=O)/C(=C/C=C/c1ccccc1)NC(=O)c1ccccc1	-0.67	0	7	2	.
CC(C)(C)NC(=S)NC(C)(C)C	.	1	.	.	.
O=c1cc(-c2ccccc2[N+](=O)[O-])oc2ccccc12	2.4*	0	-9	-22	0.079
O=C(Nc1nc2c(s1)CCCC2)c1ccc2ncsc2c1	.	0	56	23	.
Cc1ccc(C)c(NC(=S)NC2CC3CCC(C2)N3Cc2ccco2)c1 (stereo not drawn)	.	1	5	3	.
COc1ccc(CNc2ccc(C)c(C)c2)cc1	-0.63	0	-7	3	.
CN1CCC2(CC1)C1CN(C)CC=C1C(C#N)=C(N)C2(C#N)C#N (stereo not drawn)	-3.4*!	1	5	5	0.057*
O=C(c1ccc([N+](=O)[O-])cc1)N(Cc1ccc(Br)cc1)N1C(=O)CCCC1=O	-7.3*	1	22	2	0.037*
CCN(CC)CCCNC(=O)c1cc2c(-c3ccc(Cl)cc3)nn(C)c2s1	.	-2	2	-27	0.059*
CN1C(=O)c2ccc(N3CCCC3)cc2C1=O	.	0	-16	1	.
CN(Cc1ccc(Cl)cc1)C(=O)CCl	-4.7*	0	-10	2	?
O=C(Nc1ccc2c(c1)OCCO2)c1cc(-c2ccccc2)nc2ccccc12	.	0	18	-4	.
N#CC1=C(N)NC(SCc2ccc(Cl)cc2)=C(C#N)C12CCCCC2	-0.85	-1	11	-35	0.062*
O=C(O)c1cc2c(s1)-c1ccccc1OC2	.	1	12	2	?
O=C(CN(C(=O)c1csnn1)c1cccc2ccccc12)NC1CCCC1	-0.019	0	-4	-8	.
Cc1nc(NCc2cccnc2)c2c3c(sc2n1)CCCC3	-2.4	-1	-7	-9	.
c1ccc(CN2CCC(Nc3nc(-c4cccs4)nc4ccccc34)CC2)cc1	-0.42	-1	48	-35	.
O=C(Nc1ccc(S(=O)(=O)N2CCCC2)cc1)c1cnccn1	-0.19	1	-11	7	.
O=c1c2cc(N3CCOCC3)ccc2[nH]c(=S)n1Cc1cccc(Cl)c1	.	0	17	1	0.086
N#C/C(=C\C=C\c1ccccc1[N+](=O)[O-])C(=O)NC1CCCCC1	-0.79	0	6	-25	.
O=C(c1nnsc1S(=O)c1ccc(Cl)cc1)N1CCOCC1 (stereo not drawn)	-6.3*	-1	38	-38	0.052*
CCn1c(/C=C/Nc2ccccc2)[n+](CC)c2cc(Cl)c(Cl)cc21	-3.9*	0	41	-27	0.044*
CN(CC(=O)Nc1ccncc1)S(=O)(=O)c1ccc(Br)cc1	.	-1	10	8	.
O=C(C1CCCN(S(=O)(=O)c2ccc(Cl)cc2)C1)N(Cc1cccs1)C1CC1 (stereo not drawn)	-4*	0	30	7	0.058*
